Data taken from PubChem BioAssay AID1159580 (chemical genetic matrix, 2015).
In all, about 5,500 compounds went through this assay and about 2,000 (36%) were called active. Roughly 18% stayed inconclusive and do not appear here. No stated cut-off is given here; in the data, active means normalized growth mostly below about 0.91 (no sharp cut-off); inconclusive means no clear call, values can overlap the other calls; inactive means mostly above about 0.92. The list shows a part of the results.

Assay: chemical genetic growth profiling, strain panel (AID 1159580);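 further: tested at 20 µM; growth read once vehicle control cultures reached saturation at 30 °C; 1 = growth at the plate median or of vehicle wells; lower values mean less growth of the strain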
Details: S. cerevisiae deletion strains, growth OD

Measured: normalized growth

CCCCCCCCCCCCCC(=O)OC1C(C)C2(O)C(C=C(CO)CC3(O)C(=O)C(C)=CC32)C2C(C)(C)C12OC(C)=O (centres undefined)
inactive: locus YAL013W, strain DEP1, active compounds read low 1 | locus YAL021C, strain ccr4, active compounds read low 0.982 | locus YAL026C, strain drs2, active compounds read low 0.985 | locus YAL030W, strain snc1, active compounds read low 0.991 | locus YBL061C, strain skt5, active compounds read low 0.981 | locus YBR009C, strain hhf1, active compounds read low 0.965 | locus YBR021W, strain FUR4, active compounds read low 0.988 | locus YBR023C, strain chs3, active compounds read low 0.97 | locus YBR171W, strain sec66, active compounds read low 0.981 | locus YBR229C, strain ROT2, active compounds read low 1.02 | locus YBR231C, strain swc5, active compounds read low 0.98 | locus YBR279W, strain paf1, active compounds read low 0.988 | locus YCL011C, strain gbp2, active compounds read low 0.98 | locus YCL016C, strain dcc1, active compounds read low 0.996 | locus YCL029C, strain bik1, active compounds read low 0.996 | locus YCL061C, strain MRC1, active compounds read low 0.987 | locus YCL069W, strain vba3, active compounds read low 0.986 | locus YCR088W, strain abp1, active compounds read low 0.989 | locus YDL005C, strain med2, active compounds read low 0.988 | locus YDL035C, strain GPR1, active compounds read low 1.06 | locus YDL040C, strain nat1, active compounds read low 0.979 | locus YDL074C, strain BRE1, active compounds read low 1.04 | locus YDL101C, strain DUN1, active compounds read low 1.01 | locus YDL134C, strain PPH21, active compounds read low 1.01 | locus YDL185W, strain tfp1, active compounds read low 1.01 | locus YDL192W, strain arf1, active compounds read low 0.997 | locus YDR001C, strain nth1, active compounds read low 0.978 | locus YDR069C, strain doa4, active compounds read low 0.985 | locus YDR101C, strain arx1, active compounds read low 0.996 | locus YDR137W, strain rgp1, active compounds read low 0.97 | locus YDR150W, strain NUM1, active compounds read low 1 | locus YDR159W, strain sac3, active compounds read low 0.969 | locus YDR162C, strain NBP2, active compounds read low 1.03 | locus YDR195W, strain ref2 0.96 | locus YDR297W, strain sur2, active compounds read low 0.985 | locus YDR318W, strain mcm21, active compounds read low 0.985 | locus YDR334W, strain swr1, active compounds read low 0.989 | locus YDR335W, strain msn5, active compounds read low 0.987 | locus YDR388W, active compounds read low 0.99 | locus YDR392W, strain spt3, active compounds read low 0.919 | locus YDR502C, strain sam2, active compounds read low 1 | locus YEL003W, strain gim4, active compounds read low 0.982 | locus YEL037C, strain rad23, active compounds read low 0.978 | locus YEL061C, strain CIN8 (second series), active compounds read low 0.976 | locus YEL061C, strain CIN8, active compounds read low 1.01 | locus YER015W, strain faa2, active compounds read low 0.986 | locus YER016W, strain bim1, active compounds read low 0.98 | locus YER110C, active compounds read low 0.994 | locus YER111C, strain swi4, active compounds read low 0.965 | locus YER155C, strain BEM2 (second series), active compounds read low 0.987 | locus YER155C, strain BEM2, active compounds read low 0.996 | locus YER167W, strain BCK2, active compounds read low 0.988 | locus YFR010W, strain ubp6, active compounds read low 0.977 | locus YGL078C, strain dbp3, active compounds read low 0.99 | locus YGL086W, strain mad1, active compounds read low 0.978 | locus YGL167C, strain pmr1, active compounds read low 0.989 | locus YGL173C, strain kem1, active compounds read low 0.984 | locus YGL227W, strain vid30, active compounds read low 0.979 | locus YGL240W, strain doc1, active compounds read low 0.976 | locus YGL248W, strain PDE1, active compounds read low 1.02 | locus YGL253W, strain hxk2, active compounds read low 0.98 | locus YGR078C, strain PAC10, active compounds read low 1.03 | locus YGR135W, strain pre9, active compounds read low 1.01 | locus YGR229C, strain SMI1, active compounds read low 1.02 | locus YGR252W, strain gcn5, active compounds read low 1.04 | locus YHR013C, strain ard1, active compounds read low 0.934 | locus YHR027C, strain rpn1, active compounds read low 0.994 | locus YHR030C, strain SLT2, active compounds read low 0.995 | locus YHR079C, strain IRE1 (second series), active compounds read low 0.992 | locus YHR094C, strain hxt1, active compounds read low 0.994 | locus YHR129C, strain ARP1, active compounds read low 0.997 | locus YHR142W, strain chs7, active compounds read low 0.952 | locus YHR200W, strain rpn10, active compounds read low 0.989 | locus YIL066C, strain RNR3, active compounds read low 1.01 | locus YIL073C, strain SPO22, active compounds read low 0.986 | locus YIL125W, strain kgd1, active compounds read low 0.991 | locus YIR030C, strain dcg1, active compounds read low 0.994 | locus YJL092W, strain hpr5, active compounds read low 0.984 | locus YJL095W, strain BCK1 (second series), active compounds read low 0.99 | locus YJL095W, strain BCK1, active compounds read low 1 | locus YJL115W, strain asf1, active compounds read low 0.979 | locus YJL129C, strain trk1, active compounds read low 0.962 | locus YJL134W, strain LCB3, active compounds read low 0.992 | locus YJL154C, strain vps35, active compounds read low 0.986 | locus YJL164C, strain tpk1, active compounds read low 1.01 | locus YJL166W, strain qcr8, active compounds read low 0.981 | locus YJL168C, strain set2, active compounds read low 0.993 | locus YJL187C, strain SWE1 (second series), active compounds read low 1.02 | locus YJL187C, strain SWE1, active compounds read low 0.99
